The list is not random: actives were taken first. Their share in the collection is about 4.8%.
ssDAF-12 act: S. stercoralis DAF-12 activation, primary screen | HEK293 ssDAF-12/GRIP1 lit1-tk-luc reporter, luminescence; % of 3 µM dafachronic acid response | activation, % at 6.8 µM | hit rate 1% among 370,000;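 active means activation above the mean over all tested compounds plus 3 SD, cut at about 0.9% in these data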;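 further: 0% = DMSO-only wells and 100% = 3 µM delta7-dafachronic acid wells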
SMARCA2 activ: SMARCA2 function activation, primary screen; MG213 cells, MMTV-luciferase reporter, dexamethasone, overnight; activation, % at 9.1 µM; hit rate 1% among 370,000; AID 652017; in the data active means activation above about 7.8%;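 further: 0% = vehicle wells and 100% = reference activator wells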
hgDAF12 agonist: activates the H. glycines DAF-12 receptor ligand-binding domain; HEK293 GAL4-hgDAF12 UAS-luciferase reporter, agonist luminescence; normalized to butyrate control; hit rate 1.8% among 370,000; activation, % at 6.8 µM;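 active means activation above a cutoff set at the mean of all screened compounds plus 3 SD, cut at about 10% in these data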;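 further: 0% = DMSO wells and 100% = sodium butyrate wells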
hcDAF-12 act: activators of H. contortus DAF-12 nuclear receptor. HEK293 hcDAF-12 lit1-tk-luc reporter, luminescence; 0% DMSO, 100% Δ7-dafachronic acid. hit rate 1.4% among 370,000. AID 652067. activation, % at 6.8 µM;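 active means activation above the mean of all tested compounds plus 3 SD, cut at about 5.5% in these data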;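 further: 100% = response to 3 µM Δ7-dafachronic acid high control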
DAX1 inh-1: inhibitors of human orphan nuclear receptor DAX1 (NR0B1); hit rate 0.99% among 340,000; AID 504766; HEK293 Gal4-DAX1 luciferase reporter, luminescence; P51843; inhibition, % at 6.75 µM;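 active means inhibition above the mean over all tested compounds plus 3 SD, cut at about 4.2% in these data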;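 further: 0% = DAX1-transfected cells with DMSO and 100% = empty-vector control cells with DMSO; inhibition shows as a rise in luminescence from relieved DAX1 repression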
Target sequence (P51843 207-470 limits assumed): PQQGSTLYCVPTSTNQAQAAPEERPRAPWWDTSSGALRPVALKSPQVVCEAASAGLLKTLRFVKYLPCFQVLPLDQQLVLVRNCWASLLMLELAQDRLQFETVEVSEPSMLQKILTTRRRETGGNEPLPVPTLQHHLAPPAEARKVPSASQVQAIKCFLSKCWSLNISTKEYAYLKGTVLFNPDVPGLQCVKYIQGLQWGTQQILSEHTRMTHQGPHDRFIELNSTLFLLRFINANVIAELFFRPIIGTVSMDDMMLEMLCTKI
DAX1 inh-2: DAX1 (NR0B1) inhibition, primary screen; HEK293T StAR-luciferase reporter, SF-1/DAX-1 repression relief; AID 652010; inhibition, % at 6.8 µM; hit rate 1.1% among 370,000;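 active means inhibition above the mean over all tested compounds plus 3 SD, cut at about 3.6% in these data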;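 further: 0% = DAX-1 cells with DMSO and 100% = cells lacking DAX-1 with DMSO; higher inhibition means more luminescence from relief of DAX-1 repression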
SMARCA2 act conf: SMARCA2 activation, confirmation screen | shares compounds with SMARCA2 activ | MG213 cells, MMTV-luciferase with dexamethasone, luminescence, overnight; MG213 cells expressing E1A, Rb sequestered; DMSO wells 0%, reference activator 100% | activation, % at 9.1 µM | hit rate 30% among 3,500;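 active means activation above its plate's cutoff, the mean activation of tested wells plus 3 SD, cut at about 7.9% in these data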
GAL4-VP16 Luc: activates GAL4-VP16 luciferase, flagging SMARCA2 activator hits; shares compounds with SMARCA2 activ; HEK293 GAL4-VP16 pG5luc reporter, luciferase luminescence; scaled: DMSO wells 0%, SAHA wells 100%; activation, % at 9.1 µM; hit rate 41% among 3,500; AID 686939;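 active means activation above the solvent-only control well mean plus 3 SD, averaged across control plates, cut at about 5.2% in these data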
* hit, by the source's call; nt = no result shown.

SMILES	ssDAF-12 act	SMARCA2 activ	hgDAF12 agonist	hcDAF-12 act	DAX1 inh-1	DAX1 inh-2	SMARCA2 act conf	GAL4-VP16 Luc
C[C@@H]1O[C@@H](OC[C@H]2O[C@@H](Oc3c(-c4ccc(O)c(O)c4)oc4cc(O)cc(O)c4c3=O)[C@H](O)[C@@H](O)[C@@H]2O)[C@H](O)[C@H](O)[C@H]1O	-1.7	8.2*	1.4	-1.4	-1.1	0.9	0.3	1.8
COc1ccc(CNC(=O)CSc2nnnn2C)cc1OC	-1.8	8.5*	-0.9	0.1	0.0	0.2	2.1	0.8
CCOc1ccc(NC(=O)CSc2nccn2Cc2ccco2)cc1	-0.6	11.0*	6.2	2.0	1.2	-2.5	1.3	4.8
NC(=O)N/N=C/c1ccccc1OC(=O)c1cc2ccccc2oc1=O	-0.6	3.9	4.1	1.5	1.3	1.6	nt	nt
CCNC(=S)N1CCn2c(nc3ccccc32)C1	-1.5	-0.6	-0.8	0.1	-0.3	-0.1	nt	nt
N=c1c2ccccc2nc2n1CCCCCCC2	-0.5	9.0*	1.9	0.2	1.7	-0.1	3.3	1.7
Cc1ccc(NC(=O)Cn2nnc(-c3ccc4c(c3)OCO4)n2)cc1F	-0.7	0.2	-0.1	0.3	1.4	-0.2	nt	nt
C#CCNC(=O)C[C@H]1C[C@@]2(C(=O)OC)C(=C[C@H](C(C)C)O[C@@H]2C2CC2)N(Cc2ccc(Cl)cc2Cl)C1=O	-1.0	-1.5	3.2	1.2	nt	-0.9	nt	nt
O=C(Cn1cncn1)N/N=C/c1cccc(Cl)c1	-0.7	8.3*	-1.6	-1.7	2.0	0.2	0.7	-1.0
Cc1ccc(NC(=O)c2cnccn2)c(Br)c1	0.1	10.2*	9.2	0.1	0.8	0.9	7.6	6.2*
CCN(CC)CCN(C(=O)CCS(=O)(=O)c1ccccc1)c1nc2cc(OC)c(OC)cc2s1	-1.5	8.7*	-0.8	0.5	1.4	-1.8	-3.8	0.8
O=C(Nc1cccnc1)Nc1ccc(Br)cc1Cl	-0.5	-3.2	1.2	-1.1	0.6	0.2	nt	nt
CC(O)/C=C/c1ccc2ccccc2n1 (configuration not stated)	-0.9	4.7	3.8	2.6	-1.1	-0.2	nt	nt
CC1(CCCN2C(=O)c3ccccc3C2=O)OCCO1	-0.4	10.4*	3.4	-0.7	nt	-0.3	4.7	3.9
CC(=O)c1cc(-c2ccccc2-c2ccccc2)c(=O)n2c1CCC2	-1.8	-2.3	-1.3	-1.3	nt	0.1	nt	nt
Cc1cccc(C(=O)NCCc2ccccc2)c1	-0.2	10.7*	12.9*	2.9	2.6	2.5	7.5	14.4*
O=c1c(Cl)c(NCCCO)cnn1-c1nc2ccccc2[nH]1	0.5	21.5*	3.0	2.3	0.6	0.5	17.5*	17.7*
Cc1ccccc1-c1ccc2c(c1)[C@@H]1C[C@H](N(C)CC3CCCCC3)[C@H]([C@H](C)O)CN1CC2	-0.5	-0.1	3.6	0.3	nt	-0.1	nt	nt
COC(=O)CNC(=O)CNC1(C(=O)NCCc2c[nH]c3ccccc23)CCCCC1	-0.9	nt	2.1	2.5	nt	nt	nt	nt
COC(=O)CSc1nnc(-c2ccc(NS(=O)(=O)c3ccc(C(C)(C)C)cc3)cc2)o1	-0.1	0.6	0.5	4.1	nt	-0.1	nt	nt
CC(C)c1ccc(NC(=O)COC(=O)C2CC3C=CC2C3)cc1 (configuration not stated)	-1.7	8.2*	-0.4	-0.9	-0.1	2.0	2.8	2.0
COc1cccc(C(=O)Nc2ccc(NC(=O)C3CC3)cn2)c1	-0.7	8.4*	7.2	0.2	0.7	1.6	-0.5	8.2*
CCOC(=O)[C@@]12CCCC3=C1N(CCC3)C(=O)[C@H]2CC(=O)NCC1CCCCC1	-0.9	0.7	-1.4	-2.1	nt	-0.6	nt	nt
COc1ccc2oc(-c3ccncc3)cc(=O)c2c1	-1.0	8.7*	10.0	0.1	2.1	3.3	12.9*	6.5*
CN(C)c1ccc(C(=O)NC2CCCCN(Cc3ccc(Cl)cc3)C2=O)cc1 (configuration not stated)	-0.8	1.4	7.5	2.8	nt	0.8	nt	nt
SMILES	ssDAF-12 act	SMARCA2 activ	hgDAF12 agonist	hcDAF-12 act	DAX1 inh-1	DAX1 inh-2	SMARCA2 act conf	GAL4-VP16 Luc
CSc1ccccc1NC(=O)c1cc(C)on1	-1.4	0.5	0.5	-0.2	-0.5	0.3	nt	nt
Cc1c(C(N)=O)sc2nc(-c3ccccc3)cn12	-0.5	9.9*	4.9	2.2	-0.3	0.8	4.6	12.8*
Cc1ccc(-c2nc(C3CCCN(S(=O)(=O)c4ccc(Cl)s4)C3)no2)cc1 (configuration not stated)	-1.7	-3.4	1.0	-1.8	nt	-0.5	nt	nt
COc1ccc(-n2nc(C(=O)NCC(=O)N3CCN(c4ccccn4)CC3)c3ccccc3c2=O)cc1OC	-2.5	1.7	-2.3	-0.3	-0.5	-0.9	nt	nt
CC1=C/C(=N\NC(=S)Nc2cccnc2)CC(C)(C)C1	-1.4	8.1*	-3.5	-1.4	-1.5	-1.9	-12.2	21.1*
CC1CCCN(C(=O)c2ccc3c(c2)OCCO3)C1 (configuration not stated)	-0.7	9.9*	3.7	-0.3	1.0	3.4	1.4	5.5*
Cc1ccc(C(=O)NNc2c3ccccc3nc3ccccc23)cc1	-0.7	-0.2	1.1	-0.3	-0.4	-0.7	nt	nt
Cc1[nH]c2ccccc2c1CC(=O)Nc1ccc(Nc2cccnc2)c(Br)c1	0.5	-3.0	2.4	1.8	nt	-2.3	nt	nt
COc1ccccc1NS(=O)(=O)c1ccc2oc(N)nc2c1	-1.0	10.6*	0.0	-2.2	0.7	0.5	-0.4	2.5
CC#CC(=O)N[C@H]1CC[C@@]23CCCN2C(=O)CCC[C@H]3[C@H]1C	-1.0	nt	-0.2	1.7	nt	nt	nt	nt
CCCCOc1ccc(C(=O)NCCc2ccccc2)cc1	1.1*	8.4*	6.2	2.0	3.0	1.7	7.7	12.6*
O=C(Cn1nnc(-c2ccccc2)n1)N1CCCCC1	-0.9	0.8	4.9	2.6	0.0	1.1	nt	nt
COc1ccc2c(c1)CCCN2C(=O)C1CCCN(S(=O)(=O)c2ccc(C(C)(C)C)cc2)C1 (configuration not stated)	-1.9	-6.1	-5.6	-4.7	nt	-2.8	nt	nt
CCOC(=O)CNC(=S)N1CCn2c(nc3ccccc32)C1	-1.7	9.8*	-3.2	-0.4	-0.5	-0.9	-2.3	0.3
Brc1ccc(/C=C/C=N/Nc2nc3ccccc3s2)cc1	-0.2	12.9*	0.7	3.6	0.3	0.1	6.2	8.7*
CCN1C[C@@H]2[C@@H]3C(=O)N(C)C(=O)[C@@H]3[C@](CC)(C1=O)N2C(=O)c1ccccc1	-1.6	0.6	1.2	-1.2	0.3	0.3	nt	nt
CCn1c(SCC(N)=O)nc2ccccc2c1=O	-0.9	8.0*	0.6	-1.3	0.6	-0.7	-1.9	-0.1
